# Measurements taken from the supplement of paper PMC6555819.
# System: PXR homodimer (NR concentration 270 nM)
# Experiment: PBM binding z-score (relative to random genomic background probes); higher = stronger binding; sequences stand for … in GC…GCGATTGACAGCGTAGAATGAAGG
# Procedure, shortened: (§1)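 Probes were double-stranded and carried 34-nt variable regions with direct-repeat seeds, single-nucleotide variants, half-site ablations and random human genomic background sequences, printed on custom Agilent 4×180K protein-binding microarrays. Arrays were incubated 1 h with ligand-free nuclear receptor dimers in PBS pH 7.4, 2% milk, 0.02% Triton X-100, 1 mM DTT, 0.2 mg/mL BSA and 0.4 mg/ml salmon testes DNA. Antibodies against each partner (one per run) detected binding, and scanned fluorescence was regression-normalized. Binding z-scores use the random background probes as reference.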
row,Sequence,PBM binding z-score
1,CCAGACAGGTGAAAGGTAACTTAGTCTGGTACGC,-0.035
2,GCTAGCTGGTCAGTAAAAGGTCACACACCGGTCG,0.209
3,ATCTCTAGGTAAGACTCAGTTCAGTTAAGAACGC,1.83
4,TCATATAGATAAACAGGTGAAAGTCCGTAAGTTA,0.573
5,TCGAGTATGTTAGTCGGGGCATTCAGCCAACATA,-0.529
6,CGTCCAAGGTCAGCAGGTCAATGAAAGCGACGTG,0.593
7,CTCGAAAGGTCGGTTGAGGTGAGTATCCGGATAA,-0.135
8,CCAAGTAGGTTATGGGGCATTCAGGCAACGGTGA,-0.101
9,AGAATGAGGATATACGTAGATCAGGGAAGAAAGT,-0.147
10,CCTTACGGGTCAAGGGTATAGCACGGGTGGTACG,-0.229
11,CAAACTAGGTCACCGAGGTCAAAGTCCGTGCGTA,12.2
12,TGTCAAAGTTCAAAGGTAACCTAAGTATCCACAC,4.14
13,ACTATTAGTTGACTTAGGGCGACCGATACGACGC,0.0652
14,TTACCAAGGTTAAGGTCGTTGATCCCTCTGTAGA,1.3
15,GCAGACAGGGGAAACGCAGGTAACTCAGGGTGGC,-0.571
16,GCTAGCAGGCCATTTGGGTCACTCTATGACGGGC,-0.0419
17,ATCTCTAGCTAAGACTCAGTTCAGTGAAGAACGC,1.14
18,ATCTCTAGGTAACAAGTTCAGTCAAAGAGAGGAC,2.04

# System: RARa:RXR (NR concentration 270 nM, RXRa partner concentration 90 nM)
# Experiment: as above
# Procedure, shortened: as §1
row,Sequence,PBM binding z-score
1,TAGCCTAGGTCATGGGCTAGTATACCACGCGAAC,2.74
2,TCAGACAGGTGATGGTAACTCAGGTACGCAGTCG,0.242
3,GTACCAAGGAGAATAGGTCGTTGATGAGTAGGCG,0.0615
4,TATCCTAGGTCATGGGCCAGTATACCACGCGAAC,2.93
5,CGAACTAGGTCATTGAGAGGACAGTGAATAGTAA,3.08
6,TTACCAAGGTGAGCTGAGGTCGTTGATCCAACTC,1.72
7,TTACCAAGGTTAGCTGAGGTCGTTGATCCAACTC,2.83
8,CCTTACGGGTCACAGACAGGTTATAGCATTTGGA,4.91
9,TCGAGTAGGTTAGTCGGGGCAATCAGCCAACATA,0.453
10,GCTTGTAGAACAAGGTTAAGAAAGACTAAGCTAA,0.612
11,TCATAGAGGTAATACAGGTGAAAGTCGGCATCTA,1.04
12,GCTGCTAAGTCAGGTTGGTCAGCTAACGGGTACG,-0.502
13,CGTCCAAGGTCAGAAGGTCAGTGAAAGCGACGTG,5.89
14,TCTATTAGTTGAAGGGCAACCGGCGAGTCCGTTT,0.455
15,ATCTCTAGGTTACCAAGTTCAGTGAATGCCGAAC,1.46
16,CGTCCAAGGTCAATGCTAGGTCCGTGAAAGCATT,4.21
17,CTACCAAGGGGAACAAGGTCGTTGATTACTATTC,1.16
18,CCTTACGGGCCACTGACAGGTTATAGCATTTGGA,0.247
19,TCAAGTTGGTCAAAGGTCACACACTCGAAATGCG,7.41
20,TCTATTAGTTGATTGGGGCAACCGAAACAGCGGA,1.14

row,Sequence,PBM binding z-score
1,ATATGTAGGTTACATCCGTGTCATTCAGGCTATG,0.935
2,GCAGACCGGTGAAACGCAGGTAACTCAGGGTGGC,-0.497
3,CCAGACAGGTGAAAGGTAACTTAGTCTGGTACGC,1.59
4,GCTAGCTGGTCAGTAAAAGGTCACACACCGGTCG,6.16
5,ATCTCTAGGTAAGACTCAGTTCAGTTAAGAACGC,0.499
6,TCATATAGATAAACAGGTGAAAGTCCGTAAGTTA,1.37
7,TCGAGTATGTTAGTCGGGGCATTCAGCCAACATA,-0.247
8,CGTCCAAGGTCAGCAGGTCAATGAAAGCGACGTG,5.49
9,CTCGAAAGGTCGGTTGAGGTGAGTATCCGGATAA,2.21
10,CCAAGTAGGTTATGGGGCATTCAGGCAACGGTGA,0.207
11,AGAATGAGGATATACGTAGATCAGGGAAGAAAGT,-0.363
12,CCTTACGGGTCAAGGGTATAGCACGGGTGGTACG,4.27
13,CAAACTAGGTCACCGAGGTCAAAGTCCGTGCGTA,7.45
14,TGTCAAAGTTCAAAGGTAACCTAAGTATCCACAC,6.39
15,ACTATTAGTTGACTTAGGGCGACCGATACGACGC,0.194
16,TTACCAAGGTTAAGGTCGTTGATCCCTCTGTAGA,3.04
17,GCAGACAGGGGAAACGCAGGTAACTCAGGGTGGC,-0.366
18,GCTAGCAGGCCATTTGGGTCACTCTATGACGGGC,0.546
19,ATCTCTAGCTAAGACTCAGTTCAGTGAAGAACGC,0.508
20,ATCTCTAGGTAACAAGTTCAGTCAAAGAGAGGAC,1.1

# System: RARa homodimer (NR concentration 270 nM)
# Experiment: as above
# Procedure, shortened: as §1
row,Sequence,PBM binding z-score
1,TAGCCTAGGTCATGGGCTAGTATACCACGCGAAC,-0.439
2,TCAGACAGGTGATGGTAACTCAGGTACGCAGTCG,0.298
3,GTACCAAGGAGAATAGGTCGTTGATGAGTAGGCG,0.574
4,TATCCTAGGTCATGGGCCAGTATACCACGCGAAC,1.01
5,CGAACTAGGTCATTGAGAGGACAGTGAATAGTAA,-0.238
6,TTACCAAGGTGAGCTGAGGTCGTTGATCCAACTC,-1.01
7,TTACCAAGGTTAGCTGAGGTCGTTGATCCAACTC,-0.023
8,CCTTACGGGTCACAGACAGGTTATAGCATTTGGA,0.967
9,TCGAGTAGGTTAGTCGGGGCAATCAGCCAACATA,-0.959
10,GCTTGTAGAACAAGGTTAAGAAAGACTAAGCTAA,-0.688
11,TCATAGAGGTAATACAGGTGAAAGTCGGCATCTA,0.214
12,GCTGCTAAGTCAGGTTGGTCAGCTAACGGGTACG,-0.643
13,CGTCCAAGGTCAGAAGGTCAGTGAAAGCGACGTG,1.32
14,TCTATTAGTTGAAGGGCAACCGGCGAGTCCGTTT,0.951
15,ATCTCTAGGTTACCAAGTTCAGTGAATGCCGAAC,1.16
16,CGTCCAAGGTCAATGCTAGGTCCGTGAAAGCATT,1.32
17,CTACCAAGGGGAACAAGGTCGTTGATTACTATTC,-0.123
18,CCTTACGGGCCACTGACAGGTTATAGCATTTGGA,0.161
19,TCAAGTTGGTCAAAGGTCACACACTCGAAATGCG,2.74
20,TCTATTAGTTGATTGGGGCAACCGAAACAGCGGA,1.31

row,Sequence,PBM binding z-score
1,ATATGTAGGTTACATCCGTGTCATTCAGGCTATG,0.528
2,GCAGACCGGTGAAACGCAGGTAACTCAGGGTGGC,-1.38
3,CCAGACAGGTGAAAGGTAACTTAGTCTGGTACGC,0.346
4,GCTAGCTGGTCAGTAAAAGGTCACACACCGGTCG,2.36
5,ATCTCTAGGTAAGACTCAGTTCAGTTAAGAACGC,1.6
6,TCATATAGATAAACAGGTGAAAGTCCGTAAGTTA,1.53
7,TCGAGTATGTTAGTCGGGGCATTCAGCCAACATA,-0.841
8,CGTCCAAGGTCAGCAGGTCAATGAAAGCGACGTG,0.0185
9,CTCGAAAGGTCGGTTGAGGTGAGTATCCGGATAA,-0.322
10,CCAAGTAGGTTATGGGGCATTCAGGCAACGGTGA,0.919
11,AGAATGAGGATATACGTAGATCAGGGAAGAAAGT,0.32
12,CCTTACGGGTCAAGGGTATAGCACGGGTGGTACG,0.518
13,CAAACTAGGTCACCGAGGTCAAAGTCCGTGCGTA,1.57
14,TGTCAAAGTTCAAAGGTAACCTAAGTATCCACAC,1.28
15,ACTATTAGTTGACTTAGGGCGACCGATACGACGC,0.515
16,TTACCAAGGTTAAGGTCGTTGATCCCTCTGTAGA,-0.0492
17,GCAGACAGGGGAAACGCAGGTAACTCAGGGTGGC,-1.03
18,GCTAGCAGGCCATTTGGGTCACTCTATGACGGGC,-0.641
19,ATCTCTAGCTAAGACTCAGTTCAGTGAAGAACGC,0.699
20,ATCTCTAGGTAACAAGTTCAGTCAAAGAGAGGAC,1.66
